{"source": "PubChem BioAssay AID1159580", "about": "(chemical genetic matrix, 2015)", "assay": "chemical genetic growth profiling, strain panel (AID 1159580);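 note: tested at 20 µM; growth read once vehicle control cultures reached saturation at 30 °C; 1 = growth at the plate median or of vehicle wells; lower values mean less growth of the strain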", "conditions": "growth OD", "note": "About 2,000 (36%) of roughly 5,500 compounds were called active. About 18% were inconclusive and are not listed. Some of the results follow. A number with no mark means an inactive call. Cut-off read from the data, not from the text of the source: active = normalized growth mostly below about 0.91 (no sharp cut-off); inconclusive = no clear call, values can overlap the other calls; inactive = mostly above about 0.92."}
{"smiles": "Cc1ccc(C(C)C)c(O)c1C(=O)O", "values": [{"measurement": "normalized growth", "setting": "S. cerevisiae deletion strains, locus YAL013W, strain DEP1, hits give low values", "value": 0.993}, {"measurement": "normalized growth", "setting": "S. cerevisiae deletion strains, locus YBR021W, strain FUR4, hits give low values", "value": 0.912}, {"measurement": "normalized growth", "setting": "S. cerevisiae deletion strains, locus YBR229C, strain ROT2, hits give low values", "value": 0.986}, {"measurement": "normalized growth", "setting": "S. cerevisiae deletion strains, locus YCL029C, strain bik1, hits give low values", "value": 0.951}, {"measurement": "normalized growth", "setting": "S. cerevisiae deletion strains, locus YDL035C, strain GPR1, hits give low values", "value": 0.997}, {"measurement": "normalized growth", "setting": "S. cerevisiae deletion strains, locus YDL074C, strain BRE1, hits give low values", "value": 0.998}, {"measurement": "normalized growth", "setting": "S. cerevisiae deletion strains, locus YDL101C, strain DUN1, hits give low values", "value": 0.999}, {"measurement": "normalized growth", "setting": "S. cerevisiae deletion strains, locus YDL134C, strain PPH21, hits give low values", "value": 0.998}, {"measurement": "normalized growth", "setting": "S. cerevisiae deletion strains, locus YDL185W, strain tfp1, hits give low values", "value": "0.784 (active)"}, {"measurement": "normalized growth", "setting": "S. cerevisiae deletion strains, locus YDL192W, strain arf1, hits give low values", "value": 0.95}, {"measurement": "normalized growth", "setting": "S. cerevisiae deletion strains, locus YDR101C, strain arx1, hits give low values", "value": 0.971}, {"measurement": "normalized growth", "setting": "S. cerevisiae deletion strains, locus YDR162C, strain NBP2, hits give low values", "value": 0.977}, {"measurement": "normalized growth", "setting": "S. cerevisiae deletion strains, locus YDR318W, strain mcm21, hits give low values", "value": 0.96}, {"measurement": "normalized growth", "setting": "S. cerevisiae deletion strains, locus YDR388W, hits give low values", "value": 0.935}, {"measurement": "normalized growth", "setting": "S. cerevisiae deletion strains, locus YDR502C, strain sam2, hits give low values", "value": 0.957}, {"measurement": "normalized growth", "setting": "S. cerevisiae deletion strains, locus YEL061C, strain CIN8, hits give low values", "value": 0.981}, {"measurement": "normalized growth", "setting": "S. cerevisiae deletion strains, locus YER110C, hits give low values", "value": 0.959}, {"measurement": "normalized growth", "setting": "S. cerevisiae deletion strains, locus YER155C, strain BEM2, hits give low values", "value": "0.914 (active)"}, {"measurement": "normalized growth", "setting": "S. cerevisiae deletion strains, locus YER167W, strain BCK2, hits give low values", "value": 0.973}, {"measurement": "normalized growth", "setting": "S. cerevisiae deletion strains, locus YGL078C, strain dbp3, hits give low values", "value": "0.859 (active)"}, {"measurement": "normalized growth", "setting": "S. cerevisiae deletion strains, locus YGL086W, strain mad1, hits give low values", "value": 0.975}, {"measurement": "normalized growth", "setting": "S. cerevisiae deletion strains, locus YGL248W, strain PDE1, hits give low values", "value": 0.995}, {"measurement": "normalized growth", "setting": "S. cerevisiae deletion strains, locus YGR078C, strain PAC10, hits give low values", "value": 1}, {"measurement": "normalized growth", "setting": "S. cerevisiae deletion strains, locus YGR135W, strain pre9, hits give low values", "value": 0.975}, {"measurement": "normalized growth", "setting": "S. cerevisiae deletion strains, locus YGR252W, strain gcn5, hits give low values", "value": 0.919}, {"measurement": "normalized growth", "setting": "S. cerevisiae deletion strains, locus YHR030C, strain SLT2, hits give low values", "value": 0.97}, {"measurement": "normalized growth", "setting": "S. cerevisiae deletion strains, locus YHR079C, strain IRE1 (second series), hits give low values", "value": 0.936}, {"measurement": "normalized growth", "setting": "S. cerevisiae deletion strains, locus YHR094C, strain hxt1, hits give low values", "value": "0.923 (active)"}, {"measurement": "normalized growth", "setting": "S. cerevisiae deletion strains, locus YHR129C, strain ARP1, hits give low values", "value": 0.965}, {"measurement": "normalized growth", "setting": "S. cerevisiae deletion strains, locus YHR200W, strain rpn10, hits give low values", "value": 0.945}, {"measurement": "normalized growth", "setting": "S. cerevisiae deletion strains, locus YIL066C, strain RNR3, hits give low values", "value": 1.01}, {"measurement": "normalized growth", "setting": "S. cerevisiae deletion strains, locus YIL073C, strain SPO22, hits give low values", "value": 1}, {"measurement": "normalized growth", "setting": "S. cerevisiae deletion strains, locus YIL125W, strain kgd1, hits give low values", "value": "0.808 (active)"}, {"measurement": "normalized growth", "setting": "S. cerevisiae deletion strains, locus YIR030C, strain dcg1, hits give low values", "value": 0.949}, {"measurement": "normalized growth", "setting": "S. cerevisiae deletion strains, locus YJL095W, strain BCK1, hits give low values", "value": 0.992}, {"measurement": "normalized growth", "setting": "S. cerevisiae deletion strains, locus YJL134W, strain LCB3, hits give low values", "value": 0.955}, {"measurement": "normalized growth", "setting": "S. cerevisiae deletion strains, locus YJL168C, strain set2, hits give low values", "value": "0.921 (active)"}, {"measurement": "normalized growth", "setting": "S. cerevisiae deletion strains, locus YJL187C, strain SWE1 (second series), hits give low values", "value": 1.01}, {"measurement": "normalized growth", "setting": "S. cerevisiae deletion strains, locus YJR043C, strain POL32, hits give low values", "value": 0.981}, {"measurement": "normalized growth", "setting": "S. cerevisiae deletion strains, locus YJR075W, strain HOC1, hits give low values", "value": 0.998}, {"measurement": "normalized growth", "setting": "S. cerevisiae deletion strains, locus YKL009W, strain mrt4, hits give low values", "value": 0.897}, {"measurement": "normalized growth", "setting": "S. cerevisiae deletion strains, locus YKL068W, hits give low values", "value": "0.82 (active)"}, {"measurement": "normalized growth", "setting": "S. cerevisiae deletion strains, locus YKL085W, strain MDH1 (second series), hits give low values", "value": "0.83 (active)"}, {"measurement": "normalized growth", "setting": "S. cerevisiae deletion strains, locus YKL085W, strain MDH1, hits give low values", "value": "0.83 (active)"}, {"measurement": "normalized growth", "setting": "S. cerevisiae deletion strains, locus YKL190W, strain CNB1, hits give low values", "value": 0.987}, {"measurement": "normalized growth", "setting": "S. cerevisiae deletion strains, locus YKR001C, strain vps1, hits give low values", "value": 0.917}, {"measurement": "normalized growth", "setting": "S. cerevisiae deletion strains, locus YLR039C, strain RIC1, hits give low values", "value": 0.943}, {"measurement": "normalized growth", "setting": "S. cerevisiae deletion strains, locus YLR058C, strain SHM2, hits give low values", "value": 0.995}, {"measurement": "normalized growth", "setting": "S. cerevisiae deletion strains, locus YLR102C, strain apc9, hits give low values", "value": "0.918 (active)"}, {"measurement": "normalized growth", "setting": "S. cerevisiae deletion strains, locus YLR262C, strain YPT6, hits give low values", "value": 0.986}, {"measurement": "normalized growth", "setting": "S. cerevisiae deletion strains, locus YLR268W, strain sec22, hits give low values", "value": 0.96}, {"measurement": "normalized growth", "setting": "S. cerevisiae deletion strains, locus YLR330W, strain CHS5, hits give low values", "value": 0.947}, {"measurement": "normalized growth", "setting": "S. cerevisiae deletion strains, locus YLR342W, strain FKS1 (second series), hits give low values", "value": 0.973}, {"measurement": "normalized growth", "setting": "S. cerevisiae deletion strains, locus YLR371W, strain rom2, hits give low values", "value": 0.94}, {"measurement": "normalized growth", "setting": "S. cerevisiae deletion strains, locus YLR418C, strain cdc73, hits give low values", "value": 0.946}, {"measurement": "normalized growth", "setting": "S. cerevisiae deletion strains, locus YML016C, strain PPZ1, hits give low values", "value": 0.977}, {"measurement": "normalized growth", "setting": "S. cerevisiae deletion strains, locus YML032C, strain rad52, hits give low values", "value": 0.959}, {"measurement": "normalized growth", "setting": "S. cerevisiae deletion strains, locus YML124C, strain tub3, hits give low values", "value": "0.929 (active)"}, {"measurement": "normalized growth", "setting": "S. cerevisiae deletion strains, locus YMR078C, strain ctf18, hits give low values", "value": 0.916}, {"measurement": "normalized growth", "setting": "S. cerevisiae deletion strains, locus YMR223W, strain ubp8, hits give low values", "value": 0.972}, {"measurement": "normalized growth", "setting": "S. cerevisiae deletion strains, locus YMR263W, strain SAP30, hits give low values", "value": 0.989}, {"measurement": "normalized growth", "setting": "S. cerevisiae deletion strains, locus YMR307W, strain GAS1, hits give low values", "value": 0.967}, {"measurement": "normalized growth", "setting": "S. cerevisiae deletion strains, locus YNL067W, strain RPL9B, hits give low values", "value": 0.997}, {"measurement": "normalized growth", "setting": "S. cerevisiae deletion strains, locus YNL128W, strain TEP1, hits give low values", "value": 1.01}, {"measurement": "normalized growth", "setting": "S. cerevisiae deletion strains, locus YNL233W, strain BNI4, hits give low values", "value": 0.993}, {"measurement": "normalized growth", "setting": "S. cerevisiae deletion strains, locus YNL250W, strain rad50, hits give low values", "value": "0.848 (active)"}, {"measurement": "normalized growth", "setting": "S. cerevisiae deletion strains, locus YNL271C, strain bni1, hits give low values", "value": "0.831 (active)"}, {"measurement": "normalized growth", "setting": "S. cerevisiae deletion strains, locus YNL298W, strain CLA4, hits give low values", "value": "0.842 (active)"}, {"measurement": "normalized growth", "setting": "S. cerevisiae deletion strains, locus YNL307C, strain MCK1, hits give low values", "value": 0.928}, {"measurement": "normalized growth", "setting": "S. cerevisiae deletion strains, locus YNR052C, strain pop2, hits give low values", "value": 0.951}, {"measurement": "normalized growth", "setting": "S. cerevisiae deletion strains, locus YOL006C, strain TOP1, hits give low values", "value": 0.977}, {"measurement": "normalized growth", "setting": "S. cerevisiae deletion strains, locus YOL012C, strain htz1", "value": 1.59}, {"measurement": "normalized growth", "setting": "S. cerevisiae deletion strains, locus YOL147C, strain pex11, hits give low values", "value": 0.937}, {"measurement": "normalized growth", "setting": "S. cerevisiae deletion strains, locus YOR061W, strain CKA2, hits give low values", "value": 0.989}, {"measurement": "normalized growth", "setting": "S. cerevisiae deletion strains, locus YOR069W, strain VPS5, hits give low values", "value": 0.974}, {"measurement": "normalized growth", "setting": "S. cerevisiae deletion strains, locus YOR136W, strain idh2, hits give low values", "value": 0.979}, {"measurement": "normalized growth", "setting": "S. cerevisiae deletion strains, locus YOR144C, strain elg1, hits give low values", "value": "0.928 (active)"}, {"measurement": "normalized growth", "setting": "S. cerevisiae deletion strains, locus YOR184W, strain ser1, hits give low values", "value": 0.962}, {"measurement": "normalized growth", "setting": "S. cerevisiae deletion strains, locus YOR316C, strain cot1, hits give low values", "value": 0.93}, {"measurement": "normalized growth", "setting": "S. cerevisiae deletion strains, locus YPL241C, strain CIN2, hits give low values", "value": 0.971}, {"measurement": "normalized growth", "setting": "S. cerevisiae deletion strains, locus YPR119W, strain clb2, hits give low values", "value": "0.918 (active)"}, {"measurement": "normalized growth", "setting": "S. cerevisiae deletion strains, locus YPR141C, strain kar3, hits give low values", "value": "0.797 (active)"}, {"measurement": "normalized growth", "setting": "S. cerevisiae deletion strains, locus YPR163C, strain tif3, hits give low values", "value": "0.908 (active)"}, {"measurement": "normalized growth", "setting": "S. cerevisiae deletion strains, locus YPR167C, strain met16, hits give low values", "value": 0.936}, {"measurement": "normalized growth", "setting": "S. cerevisiae deletion strains, strain wtn01, hits give low values", "value": 0.955}, {"measurement": "normalized growth", "setting": "S. cerevisiae strains, strain wild type, hits give low values", "value": 0.988}]}
